Measured values taken from PubChem BioAssay (NCATS).
Records with an inconclusive call do not appear. Entries that show only a call come without a potency. Calls of active or inactive are those of the source. The call rests on the fitted dose curve; in most records, active means well fitted inhibition curve with a large enough effect; inconclusive means small, poorly fitted or top-dose-only effect; inactive means flat fitted curve, though single readings scatter.

What follows are molecules tested against Lysine-specific demethylase 5B (Homo sapiens) (UniProt Q9UGL1) (assay: Optimization screen for KDM5B Histone Demethylases FDH coupled qHTS against the LOPAC library (AID 1347166)). Settings: KDM5B demethylation, FDH-coupled NADH fluorescence (FDH is formaldehyde dehydrogenase); series mostly up to 57.5 µM.
Sequence of Lysine-specific demethylase 5B (Homo sapiens) (Q9UGL1 whole entry, looked up): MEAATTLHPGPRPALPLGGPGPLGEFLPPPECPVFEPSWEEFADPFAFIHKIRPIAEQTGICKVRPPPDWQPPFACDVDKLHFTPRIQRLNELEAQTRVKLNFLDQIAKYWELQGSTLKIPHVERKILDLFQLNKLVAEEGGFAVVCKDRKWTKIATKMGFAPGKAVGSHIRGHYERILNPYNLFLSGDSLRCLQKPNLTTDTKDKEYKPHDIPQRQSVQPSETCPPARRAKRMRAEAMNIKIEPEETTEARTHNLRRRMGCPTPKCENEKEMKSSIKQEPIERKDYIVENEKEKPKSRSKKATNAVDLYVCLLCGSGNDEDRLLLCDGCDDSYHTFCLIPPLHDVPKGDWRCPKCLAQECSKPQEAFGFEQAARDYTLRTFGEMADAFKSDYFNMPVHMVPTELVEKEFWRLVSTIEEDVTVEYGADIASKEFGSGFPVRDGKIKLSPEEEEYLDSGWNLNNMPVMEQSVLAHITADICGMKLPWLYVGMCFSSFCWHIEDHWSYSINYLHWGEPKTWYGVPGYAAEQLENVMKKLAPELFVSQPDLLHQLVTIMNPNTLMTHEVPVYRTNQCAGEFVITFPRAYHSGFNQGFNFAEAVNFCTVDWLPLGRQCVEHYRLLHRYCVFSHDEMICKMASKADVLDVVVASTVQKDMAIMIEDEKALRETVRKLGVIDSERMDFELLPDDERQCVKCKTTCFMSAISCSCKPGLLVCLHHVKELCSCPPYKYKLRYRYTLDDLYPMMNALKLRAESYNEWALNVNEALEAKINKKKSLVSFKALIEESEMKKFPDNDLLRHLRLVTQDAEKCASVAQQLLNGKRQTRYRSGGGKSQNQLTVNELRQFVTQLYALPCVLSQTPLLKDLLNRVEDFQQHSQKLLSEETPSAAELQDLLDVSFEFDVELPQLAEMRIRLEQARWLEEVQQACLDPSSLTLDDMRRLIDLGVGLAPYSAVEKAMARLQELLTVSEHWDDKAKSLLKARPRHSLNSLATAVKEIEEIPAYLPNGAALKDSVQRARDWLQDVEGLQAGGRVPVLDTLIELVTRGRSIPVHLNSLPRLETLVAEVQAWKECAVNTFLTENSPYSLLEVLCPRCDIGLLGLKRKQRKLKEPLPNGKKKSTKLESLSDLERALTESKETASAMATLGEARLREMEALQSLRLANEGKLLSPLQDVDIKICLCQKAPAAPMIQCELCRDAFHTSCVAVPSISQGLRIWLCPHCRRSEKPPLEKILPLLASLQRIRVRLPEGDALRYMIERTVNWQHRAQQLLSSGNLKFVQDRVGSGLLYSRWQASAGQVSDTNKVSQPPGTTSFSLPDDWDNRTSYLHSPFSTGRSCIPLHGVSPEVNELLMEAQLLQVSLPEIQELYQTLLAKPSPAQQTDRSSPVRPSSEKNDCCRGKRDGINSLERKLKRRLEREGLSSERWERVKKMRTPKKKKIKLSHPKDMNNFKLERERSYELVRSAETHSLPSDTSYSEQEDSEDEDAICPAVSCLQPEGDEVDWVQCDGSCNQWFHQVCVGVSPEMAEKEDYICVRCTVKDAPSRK
In short: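 KDM5BDeltaAP (200nM final) preincubated 10 min with compound, then 12.5uM H3K4Me3, 25uM a-ketoglutarate, ascorbate, Fe(II), NAD+ and FDH added; 50mM HEPES pH 7.5, 0.01% Tween-20. NADH fluorescence (340/450 nm) change over 30 min, room temperature.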

| SMILES | Potency |
| --- | --- |
| CC(C(=O)O)c1ccc(CC2CCCC2=O)cc1 (centres undefined) | inactive |
| CN=C(NC#N)NCCSCc1nc[nH]c1C | inactive |
| CC(=O)OCC1=C(C(=O)O)N2C(=O)[C@@H](NC(=O)Cc3cccs3)[C@H]2SC1 | inactive |
| Nc1c2c(nc3ccccc13)CCCC2O (centres undefined) | inactive |
| NC(=O)N1c2ccccc2C=Cc2ccccc21 | inactive |
| CCCN1C[C@H](CSC)C[C@@H]2c3cccc4[nH]cc(c34)C[C@H]21 | inactive |
| Nc1ncn([C@@H]2O[C@H](CO)[C@@H](O)[C@H]2O)c(=O)n1 | inactive |
| O=c1[nH]c(=O)n([C@H]2C[C@H](O)[C@@H](CO)O2)cc1Br | inactive |
| C[C@]12CCC(=O)C=C1CC[C@@H]1[C@@H]2CC[C@@]2(C)[C@H]1CC[C@]2(O)C(=O)CO | inactive |
| CCN(CC)CCNC(=O)c1ccc(NC(C)=O)cc1 | inactive |
| COc1cc(C(=O)OCCCN2CCCN(CCCOC(=O)c3cc(OC)c(OC)c(OC)c3)CC2)cc(OC)c1OC | inactive |
| NC(=O)c1ncn([C@@H]2O[C@H](CO)[C@@H](O)[C@H]2O)c1O | inactive |
| CC1=NS(=O)(=O)c2cc(Cl)ccc2N1 | inactive |
| CC(N=C(NC#N)Nc1ccncc1)C(C)(C)C (centres undefined) | inactive |
| CN(C)CC/C=C1\c2ccccc2COc2ccccc21 | inactive |
| CCCCNC(=O)NS(=O)(=O)c1ccc(C)cc1 | inactive |
| c1ccc2c(c1)CCCC2C1=NCCN1 (centres undefined) | inactive |
| CC(C)[N+](C)(CCOC(=O)C1c2ccccc2Oc2ccccc21)C(C)C | inactive |
| CCCN(CCC)C(=O)C(CCC(=O)O)NC(=O)c1ccccc1 (centres undefined) | inactive |
